Measurements reported in PMC5540273 (PLoS ONE, 2017).

What follows are compounds tested on MAP4K3. Conditions: concentration: 1 μM, replicates: in singlicate; n = 1.
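Further: KINOMEscan kinase panel screen.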

Row | Structure (SMILES) | %Inh
1 | O=C(Nc1cccc(-c2nn3ncccc3c2-c2ccnc(Nc3cccc(C(F)(F)F)c3)n2)c1)c1c(F)cccc1F [GSK299495] | 0%
2 | O=C(c1ccc(-c2cc(-c3c[nH]nc3-c3ccccn3)ccn2)cc1)N1CCOCC1 [GW812171] | 0%
3 | Cc1cccc(Cn2ccn3c(=O)cc(N4CCOCC4)nc23)c1 [GSK2297542] | 0%
4 | NS(=O)(=O)c1cccc(-c2ccc3ncc(N4CCOCC4)nc3c2)c1 [GSK1535721] | 0%
5 | CCc1ccnc(/C=C/c2n[nH]c3cc(Sc4ccccc4C(=O)NC)ccc23)c1 | 0%
6 | O=c1cc(N2CCOCC2)nc2n(Cc3cccc(C(F)(F)F)c3)ccn12 [GSK2297543] | 0%
7 | COC(=O)Nc1nc2cc(Oc3ccc(NC(=O)Nc4cc(F)ccc4F)cc3)ccc2[nH]1.Cl [GW701424] | 0%
8 | NS(=O)(=O)CCc1cccc(Nc2nccc(-c3c(-c4cccc(NC(=O)c5c(F)cccc5F)c4)nn4ccccc34)n2)c1 [GSK336735] | 65%
9 | O=C(NCCNc1ccnc(Nc2ccc(F)cc2)n1)c1cc2ccccc2s1 [GSK1379874] | 0%
10 | CC(C)(C)n1cnc2c(N)ncnc21 [SKF-97359] | 0%
11 | COc1cc2c(cc1OC[C@@H](O)CO)ncc1c3ccc(C#N)cc3[nH]c21 | 20%
12 | O=C(NCCNc1ccnc(Nc2ccc(F)cc2)n1)Nc1ccccc1F [GSK1379880] | 0%
13 | Fc1ccc(-c2ncn(CCCN3CCOCC3)c2-c2ccccn2)cc1 [SB-211742] | 0%
14 | O=C(Nc1n[nH]c2cc(-c3cccc(F)c3)ccc12)C1CC1 [SB-735464] | 0%
15 | Cc1nnc(-c2ccc(C)c(-c3ccc(C(=O)Nc4ccc(NS(C)(=O)=O)cc4)cc3)c2)o1 [GW702865] | 0%
16 | CNc1ncnc2[nH]ncc12 [SKF-18355] | 0%
17 | Cc1cccc(-c2nc(-c3ccc(S(C)(=O)=O)cc3)sc2-c2ccncc2)c1 | 0%

Row | Structure (SMILES) | %Inh
18 | Nc1nc(-c2ccc3c(N)n[nH]c3c2)cc(N2CCCC2)n1 [GSK2227430] | 0%
19 | Fc1ccc(-c2ncn(CCCN3CCOCC3)c2-c2cccnc2)cc1 [SB-211743] | 11%
20 | [2H]C([2H])(c1cccc(C(F)(F)F)c1C)n1ccn2c(=O)nc(N3CCOCC3)cc12 [GSK2336394] | 0%
21 | c1ccc(-c2cc(-c3c[nH]nc3-c3ccccn3)ccn2)cc1 [GW576604] | 0%
22 | CCc1nc(-c2cccc(C)c2)c(-c2ccnc(NCc3ccccc3)c2)s1 | 0%
23 | Cn1ccc2ncnc(Oc3ccc(NC(=O)Nc4ccncc4)c(Cl)c3)c21 | 0%
24 | COCCNC(=O)c1ccc(-c2cc(C(=O)NC3CC3)cc(F)c2C)cc1 [GW868318] | 14%
25 | O=C1NC(=O)C(N2CCc3ccccc32)=C1c1cccc(Cl)c1 [SB-408010] | 20%
26 | CN(C1=C(c2ccccc2)C(=O)NC1=O)c1ccccc1 [SB-334860] | 8%
27 | NCC(NC(=O)c1cc(-c2cn[nH]c2)c(-c2ccnc3[nH]ccc23)s1)c1ccccc1.O=C(O)C(F)(F)F.O=C(O)C(F)(F)F (stereo not shown) [GSK1325775] | 6%
28 | COc1ccc(Nc2nccc(N3CCC(NC(=O)Nc4cccc(C(C)=O)c4)C3)n2)cc1 (stereo not shown) [GSK1379731] | 0%
29 | Cn1cc(-c2ccc3c(c2)CCN3C(=O)Cc2ccccc2Cl)c2c(N)ncnc21 [GSK2608885] | 70%
30 | O=c1cc(N2CCOCC2)nc2n(Cc3cccc(F)c3)ccn12 [GSK2297430] | 11%
31 | CN(C(=O)c1ccc(-c2cc(-c3c[nH]nc3-c3ccccn3)ccn2)cc1)C1CCOCC1 [GW810083] | 0%
32 | CC(=O)Nc1ccc(COc2ccc(Nc3ccnc4cc(-c5ccccn5)ccc34)cc2)cc1.Cl [GW440148] | 0%
33 | NS(=O)(=O)c1cccc(-c2ccc3nccc(-c4cccc(S(N)(=O)=O)c4)c3c2)c1 [GW867253] | 0%
34 | N#Cc1c(N2CCOCC2)sc(-c2ccn[nH]2)c1-c1ccc(Cl)cc1 | 0%
